In PubChem BioAssay AID1159580 (chemical genetic matrix, 2015):
Values joined by “and” are separate entries in the source; they are usually repeats but may differ in a detail not shown here. Equal values may be shown once. The campaign covered roughly 5,500 compounds. About 2,000 (36%) were called active. Another 18% or so got no clear call; they are omitted. No stated cut-off is given here; in the data, active means normalized growth mostly below about 0.91 (no sharp cut-off); inconclusive means no clear call, values can overlap the other calls; inactive means mostly above about 0.92. The list shows a part of the results.

Assay: chemical genetic growth profiling, strain panel (AID 1159580);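 further: tested at 20 µM; growth read once vehicle control cultures reached saturation at 30 °C; 1 = growth at the plate median or of vehicle wells; lower values mean less growth of the strain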
Conditions: growth OD

Measured: normalized growth

CNCCCN1c2ccccc2CCc2ccccc21
inactive: S. cerevisiae deletion strains, locus YKL009W, strain mrt4, hits give low values 1 | S. cerevisiae deletion strains, locus YKL068W, hits give low values 1 | S. cerevisiae deletion strains, locus YKL085W, strain MDH1 (second series), hits give low values 1.04 | S. cerevisiae deletion strains, locus YKL085W, strain MDH1, hits give low values 1.04 | S. cerevisiae deletion strains, locus YKL160W, strain elf1, hits give low values 1.03 | S. cerevisiae deletion strains, locus YKL190W, strain CNB1, hits give low values 1 | S. cerevisiae deletion strains, locus YKR001C, strain vps1, hits give low values 0.997 | S. cerevisiae deletion strains, locus YKR026C, strain gcn3, hits give low values 1.01 | S. cerevisiae deletion strains, locus YKR091W, strain srl3, hits give low values 1.01 | S. cerevisiae deletion strains, locus YLL001W, strain dnm1, hits give low values 1.03 | S. cerevisiae deletion strains, locus YLL026W, hits give low values 1.03 | S. cerevisiae deletion strains, locus YLL041C, strain sdh2, hits give low values 1.01 | S. cerevisiae deletion strains, locus YLR027C, strain aat2, hits give low values 1.03 | S. cerevisiae deletion strains, locus YLR039C, strain RIC1, hits give low values 1.22 | S. cerevisiae deletion strains, locus YLR058C, strain SHM2, hits give low values 1.01 | S. cerevisiae deletion strains, locus YLR102C, strain apc9, hits give low values 1 | S. cerevisiae deletion strains, locus YLR113W, strain HOG1, hits give low values 1.02 | S. cerevisiae deletion strains, locus YLR221C, strain rsa3, hits give low values 0.978 | S. cerevisiae deletion strains, locus YLR258W, strain gsy2, hits give low values 1 | S. cerevisiae deletion strains, locus YLR262C, strain YPT6 (second series), hits give low values 1.09 | S. cerevisiae deletion strains, locus YLR262C, strain YPT6, hits give low values 1.16 | S. cerevisiae deletion strains, locus YLR268W, strain sec22, hits give low values 0.988 | S. cerevisiae deletion strains, locus YLR320W, strain mms22, hits give low values 0.987 | S. cerevisiae deletion strains, locus YLR330W, strain CHS5, hits give low values 1.01 | S. cerevisiae deletion strains, locus YLR342W, strain FKS1 (second series), hits give low values 0.997 | S. cerevisiae deletion strains, locus YLR342W, strain FKS1, hits give low values 1.04 | S. cerevisiae deletion strains, locus YLR357W, strain rsc2, hits give low values 0.985 | S. cerevisiae deletion strains, locus YLR370C, strain arc18, hits give low values 1.02 | S. cerevisiae deletion strains, locus YLR371W, strain rom2, hits give low values 0.988 | S. cerevisiae deletion strains, locus YLR384C, strain iki3, hits give low values 1.01 | S. cerevisiae deletion strains, locus YLR418C, strain cdc73, hits give low values 0.938 | S. cerevisiae deletion strains, locus YML016C, strain PPZ1, hits give low values 0.997 | S. cerevisiae deletion strains, locus YML032C, strain rad52, hits give low values 0.999 | S. cerevisiae deletion strains, locus YML120C, strain ndi1, hits give low values 1.04 | S. cerevisiae deletion strains, locus YML124C, strain tub3, hits give low values 1 | S. cerevisiae deletion strains, locus YMR058W, strain fet3, hits give low values 1.02 | S. cerevisiae deletion strains, locus YMR078C, strain ctf18, hits give low values 1 | S. cerevisiae deletion strains, locus YMR125W, strain sto1, hits give low values 0.985 | S. cerevisiae deletion strains, locus YMR129W, hits give low values 1.01 | S. cerevisiae deletion strains, locus YMR205C, strain PFK2, hits give low values 1.04 | S. cerevisiae deletion strains, locus YMR223W, strain ubp8, hits give low values 0.983 | S. cerevisiae deletion strains, locus YMR231W, strain pep5, hits give low values 1.01 | S. cerevisiae deletion strains, locus YMR263W, strain SAP30, hits give low values 0.997 | S. cerevisiae deletion strains, locus YMR307W, strain GAS1, hits give low values 1.1 and 0.99 | S. cerevisiae deletion strains, locus YNL067W, strain RPL9B, hits give low values 0.998 | S. cerevisiae deletion strains, locus YNL071W, strain lat1, hits give low values 0.994 | S. cerevisiae deletion strains, locus YNL128W, strain TEP1, hits give low values 1.02 | S. cerevisiae deletion strains, locus YNL153C, strain GIM3, hits give low values 0.989 | S. cerevisiae deletion strains, locus YNL175C, strain NOP13, hits give low values 1 | S. cerevisiae deletion strains, locus YNL183C, strain NPR1, hits give low values 0.959 | S. cerevisiae deletion strains, locus YNL197C, strain WHI3, hits give low values 1 | S. cerevisiae deletion strains, locus YNL209W, strain ssb2, hits give low values 1 | S. cerevisiae deletion strains, locus YNL224C, strain SQS1, hits give low values 0.998 | S. cerevisiae deletion strains, locus YNL233W, strain BNI4, hits give low values 0.985 | S. cerevisiae deletion strains, locus YNL248C, strain rpa49, hits give low values 0.995 | S. cerevisiae deletion strains, locus YNL250W, strain rad50, hits give low values 1.01 | S. cerevisiae deletion strains, locus YNL271C, strain bni1, hits give low values 0.998 | S. cerevisiae deletion strains, locus YNL298W, strain CLA4, hits give low values 0.998 | S. cerevisiae deletion strains, locus YNL307C, strain MCK1, hits give low values 1 | S. cerevisiae deletion strains, locus YNL322C, strain KRE1 (second series), hits give low values 1.02 | S. cerevisiae deletion strains, locus YNL322C, strain KRE1, hits give low values 1.01 and 0.993 | S. cerevisiae deletion strains, locus YNR049C, strain mso1, hits give low values 1.01 | S. cerevisiae deletion strains, locus YNR052C, strain pop2, hits give low values 1.01 | S. cerevisiae deletion strains, locus YOL012C, strain htz1 0.655 | S. cerevisiae deletion strains, locus YOL147C, strain pex11, hits give low values 1 | S. cerevisiae deletion strains, locus YOR001W, strain rrp6, hits give low values 1.02 | S. cerevisiae deletion strains, locus YOR061W, strain CKA2, hits give low values 1.01 | S. cerevisiae deletion strains, locus YOR069W, strain VPS5, hits give low values 1.01 | S. cerevisiae deletion strains, locus YOR070C, strain gyp1, hits give low values 1.01 | S. cerevisiae deletion strains, locus YOR080W, strain dia2, hits give low values 1.03 | S. cerevisiae deletion strains, locus YOR083W, strain WHI5 (second series), hits give low values 1.03 | S. cerevisiae deletion strains, locus YOR083W, strain WHI5, hits give low values 1.02 | S. cerevisiae deletion strains, locus YOR106W, strain vam3, hits give low values 1.06 | S. cerevisiae deletion strains, locus YOR136W, strain idh2, hits give low values 0.999 | S. cerevisiae deletion strains, locus YOR144C, strain elg1, hits give low values 1 | S. cerevisiae deletion strains, locus YOR184W, strain ser1, hits give low values 1.03 | S. cerevisiae deletion strains, locus YOR231W, strain MKK1, hits give low values 1.01 | S. cerevisiae deletion strains, locus YOR265W, strain rbl2, hits give low values 1.02 | S. cerevisiae deletion strains, locus YOR270C, strain vph1, hits give low values 0.961 | S. cerevisiae deletion strains, locus YOR290C, strain snf2, hits give low values 0.981 | S. cerevisiae deletion strains, locus YOR316C, strain cot1, hits give low values 1.01 | S. cerevisiae deletion strains, locus YPL051W, strain arl3, hits give low values 1.01 | S. cerevisiae deletion strains, locus YPL055C, strain LGE1, hits give low values 0.96 | S. cerevisiae deletion strains, locus YPL078C, strain atp4, hits give low values 1.05 | S. cerevisiae deletion strains, locus YPL106C, strain sse1, hits give low values 1.04 | S. cerevisiae deletion strains, locus YPL240C, strain hsp82, hits give low values 1.01 | S. cerevisiae deletion strains, locus YPL241C, strain CIN2, hits give low values 1.01 and 0.994 | S. cerevisiae deletion strains, locus YPL256C, strain CLN2, hits give low values 1.01 | S. cerevisiae deletion strains, locus YPR119W, strain clb2, hits give low values 1 | S. cerevisiae deletion strains, locus YPR141C, strain kar3, hits give low values 1 | S. cerevisiae deletion strains, locus YPR163C, strain tif3, hits give low values 0.989 | S. cerevisiae deletion strains, locus YPR167C, strain met16, hits give low values 1.01 | S. cerevisiae deletion strains, strain wtn01, hits give low values 0.985 | S. cerevisiae strains, strain wild type, hits give low values 1.01
